Screening data (PubChem BioAssay)
Only a selection was taken, and hits are over-represented in it overall.
Pf Dd2 growth: inhibitors of Plasmodium falciparum Dd2 growth; P. falciparum Dd2 growth, SYBR Green, 72 h; Potency, µM (titrated, usually from 28.9 µM), for inactives: at the top dose activity, negative = inhibition, actives largely listed as inhibitors; 120,000 tested, 4.3% active; AID 1347417; active = well fitted inhibition curve with a large enough effect;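 note: plate controls were DMSO vehicle for no effect and reference drug for full effect; nearly all actives have a fitted effect of over 65% in size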
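Infected erythrocytes (Dd2, 0.3% parasitemia, 2.5% hematocrit final) are added to compound in RPMI-1640/Albumax II medium, grown 72 h at 37C in low oxygen, then lysed with saponin/Triton-X containing SYBR Green and read by fluorescence.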
An asterisk follows results filed as active; i = inactive; [ ] = remark or other dose. Potency is the fitted concentration of half-maximal effect.

SMILES | Pf Dd2 growth
Cc1cn2nc(C(=O)N3CCN(c4ccccc4)CC3)cc2c(N2CCCC2)n1 | i
Cc1ccccc1CNC(=O)[C@H]1CN(Cc2ccccc2)C[C@H]1C(=O)O | i
CCS(=O)(=O)N(C1CC1)C1CCOC2(CCN(C(=O)Nc3cccc(C)c3)CC2)C1 (centres undefined) | i
Cc1sc2ccn(C)c(=O)c2c1C(=O)NCc1cccc(Br)c1 | i
O=C(Cc1c[nH]c2ccccc12)N1CCC(Cc2nc(-c3ccccc3)n[nH]2)CC1 | -5.4%
O=C(NCc1ccco1)Nc1cccc(-c2ccc(N3CCCC3)nn2)c1 | 11.2µM*
CN1C(=O)C2(CCN(Cc3ccc(C(F)(F)F)cc3)C2)c2ccccc21 (centres undefined) | i
CC(C)N1C[C@H](O)C[C@H]1c1nnc2n1CCN(C(=O)c1ccsc1)C2 | 29.6%
Cc1c(C(=O)OC2CCC(C)CC2)[nH]c2c1C(=O)CC(c1ccccc1Cl)C2 (centres undefined) | -27.1%
CCCN(CCC)CCCNC(=O)c1cc2c(-c3ccc(Cl)cc3)nn(C)c2s1 | 8.91µM*
CCOC(=O)c1cc(-c2ccc(C)cc2)n(CCCC(=O)Nc2cc(C)ccc2C)c1 | 11.2µM*
NC(=O)Cn1ccc2cc(OCC3CCN(C(=O)CCc4ccccc4)CC3)cnc21 | -22.4%[44.1 µM]
COCCN(C)C[C@@H]1CN(C(=O)c2ccc(=O)[nH]n2)C[C@@H]1CO | -5.0%
Fc1ccccc1-c1nnc([C@H]2CCN(Cc3cccc(Cl)c3)C2)o1 | -3.8%[44.1 µM]
Cc1ccc(NC(=O)CN2CCCc3nc(C4CC4)ncc3C2=O)cc1 | -1.2%
CC(=O)C1=C(c2ccc(Br)cc2)N(C(C)=O)n2c(nnc2C2CCCCC2)S1 | 1.41µM*
O=C(Cn1nc2c(cc1=O)CCCCC2)NC1CCCc2c1[nH]c1ccccc21 (centres undefined) | -5.2%
O=C(c1ccc(C(F)(F)F)cc1)N1CCC2(CC1)COc1ccccc1CN2 | -10.6%
Cn1c(CNC(=O)Cn2nc3c(cc2=O)CCCCC3)nc2ccccc21 | -6.9%
CCOC(=O)N1CCc2c(sc3c2c(=O)n(-c2ccc(Cl)cc2)c(=O)n3CC(=O)Nc2ccccc2)C1 | 8.91µM*
O=C(NCCc1noc(C2CC2)n1)c1n[nH]c2ccccc12 | -15.8%
Cc1cc(C)n(-c2nnc(Nc3ccc(C(C)C)cc3)c3ccccc23)n1 | 6.3%
COc1ccc(CN2CCC3(Cc4ccccc4NC3=O)C2)cc1 (centres undefined) | 10µM*
CCCN1C(=O)CC[C@H]2CN(C(=O)Cc3cnc(C)[nH]c3=O)CC[C@H]21 | -4.0%
CCOC(=O)c1cnc2c(ccc3ccccc32)c1Nc1ccc(OC)c(OC)c1 | 3.55µM*
SMILES | Pf Dd2 growth
COc1ccc(-n2nc(C3CCCN(Cc4cccc5ccccc45)C3)[nH]c2=O)cc1 (centres undefined) | -18.3%
COc1ccc(NC(=O)CN2C(=O)NC3(CCS(=O)(=O)CC3)C2=O)cc1 | 6.7%
O=C(C1CCC1)N1CCN(Cc2ccccc2)CC(O)C1 (centres undefined) | -4.7%
CCOc1ccc2c(c1)c(=O)c(S(=O)(=O)c1ccc(F)cc1)cn2CC(=O)Nc1ccccc1C | i
Cc1cccc(Cn2c(SCc3ccc(C(=O)NCCc4ccccc4)cc3)nc3ccncc32)c1 | 3.16µM*
COc1ccccc1-c1nnc([C@H]2CCN(C3CCOCC3)C2)o1 | i
COc1ccc(NC(=O)c2ccc3c(c2)sc2nc(-c4ccc(OC)cc4)cn23)cc1 | i
CCC(NCc1cn(CCC(N)=O)c2ccccc12)c1cccs1 (centres undefined) | -23.6%
CN(C)C[C@@H]1CN(c2ccccn2)C[C@H]1NC(=O)NC(C)(C)C | -6.2%
COc1ccc(-c2cc(N3CCC(NC(=O)Cc4ccccc4Cl)CC3)n[nH]2)cc1 | -9.1%
O=C(Nc1ccccc1)c1ccc(Cn2ccn3nc4c(c3c2=O)CCCC4)cc1 | -14.8%
COc1ccc(C)cc1NC(=O)N(Cc1ccc2c(c1)OCO2)C1CCN(Cc2ccccc2)CC1 | 8.91µM*
CCOC(=O)C1CCN(C(=O)C2CCc3nc(N4CCN(C(C)=O)CC4)sc3C2)CC1 (centres undefined) | i
C[S+](=O)([O-])NCCn1ccc2cc(OC3CCN(C(=O)C4CCCC4)CC3)cnc21 | i
O=C(NC1CCN(c2cnn(Cc3ccccc3)c(=O)c2)CC1)C1CCOCC1 | -21.0%
CCN(CC)Cc1nc(C2(O)CCN(CC3CC3)CC2)cs1 | -22.2%[44.1 µM]
O=C([C@H]1C[C@@H](F)CN1S(=O)(=O)c1ccc(C(F)(F)F)cc1)N1CCOCC1 | i
Cc1ccccc1CN1CC[C@H](c2nnc(-c3cncn3C)o2)C1 | -0.3%[44.1 µM]
Cc1ccc(CN2CCC(CNc3nccc(-c4ccccn4)n3)CC2)o1 | i
CCc1nc2c(c(-c3ccc(Cl)cc3)n1)CN([S+](C)(=O)[O-])CC2 | -19.0%[44.1 µM]
